About 3,700 (7%) of roughly 53,000 sequences were called active.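 The calls were made as follows: active = gene knockdowns whose robust z-score for IL-1 alpha signal is at least 2 or at most -2, so actives lie on both sides; inactive = the rest.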 This excerpt belongs to a sample that is enriched for actives.
Assay: Components of the Cytosolic LPS Sensing Pathway: Gene Identification via Genome-wide siRNA Screen;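 also: robust z of the log signal after scaling to non-targeting control siRNA wells of the plate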
Settings: RAW264.7 macrophages, IL-1a HTRF, actives lie on both sides, screened at 100 nM (by protocol), cells primed 5 h with Pam3CSK4 first
In short: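 Cells (RAW264.7, 1×10^4 per well) were transfected with siRNA at 100 nM and cultured 48h at 37 degrees C. Pam3CSK4 was added for 5 hours; LipidA transfection followed for 24 hour. IL-1a was then measured by HTRF.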

Sequence | z-score
GGUUUACAGCAUCAUUAAATT against Shmt1 | 0.345 (inactive)
GGUACUUUCGCAUCCUGCATT against Rnaseh2b | -0.397 (inactive)
GGCUGAAUGUCGCUUAGAGTT against 9030612E09Rik | -0.875 (inactive)
GGACACCAUUGGCUCCUUATT against Tmub1 | 1.63 (inactive)
GGUGGUAAUUGGUGUGGCATT against Slc9b2 | -0.188 (inactive)
GCCAGCAACCCUCUUCGUUTT against Foxo6 | 0.142 (inactive)
GGUCCAGAUCAGUUGACAGTT against Srsf5 | 0.812 (inactive)
GGACACUGCAAAAGAGGAGTT against Defa4 | 1.37 (inactive)
GCCUAAGCCUACCAAACGATT against Ints3 | 0.0965 (inactive)
GCUAGAAAAAAAUCAGUUGTT against Eif2a | 0.6 (inactive)
GAGUUGGCUCGAAACUGCCTT against Fbxl15 | 3.54 (active)
GGAUUUGCCUUAAAAAAUCTT against Dock4 | -0.0352 (inactive)
GGUUUGGAUGUGAAACAAGTT against Myot | -0.861 (inactive)
GGCCUUGCUUUCAUAAAGUTT against Mrpl49 | 0.348 (inactive)
GGGUCACACUUCAUGGCUUTT against Pofut1 | -2.07 (active)
GGAUUAUGAUCCAGAAUUCTT against Omd | 2.96 (active)
GGAAUGCUUAGUGAAAUUUTT against Ahctf1 | 0.481 (inactive)
GCACAGUUAGCAUUGCUCCTT against Hoxc10 | -1.48 (inactive)
GUCUUGCGUGACAACAUCCTT against H4c14 | 0.718 (inactive)
CGGUUAGAUGAGCUUGAGATT against Smad2 | -0.725 (inactive)
GGGAUCAAAACAUACUGUGTT against Klra4 | 0.0891 (inactive)
GGGAAGCACAAGGUUUAGUTT against Brca1 | 0.531 (inactive)

Sequence | z-score
GCUGGGCUACAAUACAUAUTT against Fgf3 | -0.0573 (inactive)
GGAAGUAAAAACAUACCUUTT against Chac2 | 2.02 (active)
GGAAGCUGCUUUUCUAAAUTT against Il7 | 2.92 (active)
GGUGACUUGUAAAGAUUUUTT against Dstn | 0.234 (inactive)
GGAAGAUACUGUGGUUUAUTT against Agbl3 | 2.29 (active)
GGACAUAUUUCCAACAUGUTT against Mob3b | -1.34 (inactive)
GGCCAUGGUUCUAUAGGACTT against Zbtb37 | 0.764 (inactive)
GGGACACCCUUUGAAGAUGTT against Ube2b | -0.314 (inactive)
GCCGUUUAUUCAUUGCACUTT against Cdc123 | 1.21 (inactive)
GGAAGGUGAUGAAUCAGCCTT against Wwtr1 | -2.74 (active)
CCAAGUAUAGCUCACAUAATT against Slc17a4 | -1.7 (inactive)
GGAGGGUGAUCUCAUUGAATT against Prkd1 | 0.479 (inactive)
GCACAACCAUAAUUCCAAATT against Olfr828 | -0.343 (inactive)
GGAUGUGGAGUCACUGAUGTT against Ccdc91 | -0.863 (inactive)
GGUAGAUCAUGGCCAUCCUTT against Ntf5 | 2.04 (active)
GCCCUGGAUCAUUGAGUGATT against Atp2b1 | 0.749 (inactive)
GGAUCACAGCAGAAGAAAUTT against Tmem144 | -2.95 (active)
GGUGUAUGUCACCCUGACCTT against Sag | -0.617 (inactive)
GAAUGAACUGCUGAAAAAGTT against Klra16 | 0.462 (inactive)
GGGUCAUGUUUUUAAGAAGTT against Frrs1 | -1.28 (inactive)
GGAGAAGCCAGGAGUUUACTT against Klk6 | 1.71 (inactive)
CCUUGUAGCUCUGAGGAUATT against Teddm3 | -0.529 (inactive)

Sequence | z-score
GGGCUGCUGCUUAGCAAUCTT against Egln3 | -0.0783 (inactive)
CCAGUAGAAAGAAUCCAGATT against Gm128 | 0.0855 (inactive)
GGAGUUAGAUGCCCUCAAGTT against Trappc6a | -0.796 (inactive)
GGCUGUUACAAGAACGUAGTT against 5031434C07Rik | -1.99 (inactive)
GGAAUUGUCUAACAGGCUGTT against Hoxd12 | -0.025 (inactive)
GGAAAGCCACUGUGUAAAATT against Armc9 | 0.594 (inactive)
CCAUUAACGUAAAUUCUGUTT against Ankrd13c | -0.971 (inactive)
GCCUGUUCUAGGUGACCUATT against Chd3 | 0.236 (inactive)
GUUGUGCAAUCAACAAGGUTT against Fam98c | 2.05 (active)
GGACAAAUUUCUUUUCCUUTT against Atp10a | -0.448 (inactive)
GGAGCAGAUUAAAUCCCUGTT against Krt8 | 2.46 (active)
GGAGAAAGGUGCUUCCGAUTT against Mrpl19 | 0.47 (inactive)
GGAGUUCUUCACGCGUAACTT against G6pd2 | 0.599 (inactive)
GCAGAUAGAAGACUGGAAUTT against 1700024G13Rik | 0.424 (inactive)
GGGCUGUGAUCAAACAUGGTT against Ano9 | -1.38 (inactive)
GGGCAAAAAAGGUCUAUUCTT against Rfpl4 | 0.44 (inactive)
GGAGAAACUGGACAACCUGTT against Eno2 | 4.12 (active)
GGUGACACAGGAGAAGAAGTT against Colec10 | -0.00926 (inactive)
CCUCAUCGACAUAAUGAUUTT against Samhd1 | -0.0182 (inactive)
GGUGCUUGAUUUUGUGCAGTT against Psmd13 | -0.00516 (inactive)
GGAUCACAGAAUAGAACAATT against Hpgds | 0.237 (inactive)
GGCACUGUUCGGCAAGAAGTT against Trappc5 | -2.1 (active)

Sequence | z-score
GGGUAAUGGGCCAGUAUCATT against Fam229b | -2.92 (active)
GGCUUAUCAUACCUGGUUGTT against Olfr691 | 0.404 (inactive)
AAUGGCAUAGGUCCUAUUATT against Tcaim | -0.011 (inactive)
GGCGUAUACCGGGAAUCCUTT against Ndrg1 | -0.505 (inactive)
GGUUCAGGUUCUUCUAAAATT against Cd109 | 1.42 (inactive)
GCCAUUGGAGUAUAUCUUGTT against Olfr873 | -0.273 (inactive)
GGAAGGUGUUCGUAGAGAATT against Mad2l1 | 0.0941 (inactive)
GCCCAUAAACUGAUGGUGGTT against Tbc1d24 | -0.45 (inactive)
GCUACCAUCUGCUAAUACATT against Smg1 | 3.65 (active)
GGACAACAAGAUCAGGACCTT against Akap4 | 0.535 (inactive)
GGUUUUCACUAUUUCAACUTT against Olfr187 | -1.06 (inactive)
GGCCCUUUGAGUCGUUCCUTT against Batf3 | 2.6 (active)
GGUGGAUGUUCGCAUGAUUTT against Ip6k1 | -1.2 (inactive)
CGGCUUCUCUCUUUACACATT against Fosb | 2.51 (active)
GGCCAGAAGAUUCCUAAAGTT against Gulp1 | 3.38 (active)
GCCAAAUUAAGUAUCUUGATT against Lamp2 | 0.371 (inactive)
GCAACUUUAAUGACAGCGUTT against Moxd1 | -0.211 (inactive)
GGGAAGCAACAUGAUUAAATT against Kat7 | 0.669 (inactive)
GGAGGAACUCCUAAAGAAGTT against Galntl5 | -0.511 (inactive)
GGCUCACUCUCCAUUCUACTT against Asb6 | -0.902 (inactive)
GGGACCAGAACAAAUACAATT against Klc3 | 4.06 (active)
GCUAAUACUGAAAUCGAUGTT against Ccdc73 | 1.02 (inactive)

Sequence | z-score
AGCCGAUCCUGUGCCUGUUTT against Dnph1 | 0.592 (inactive)
GGAAGAAAAUCUUGAAGCATT against Ddx51 | -0.232 (inactive)
GCAGGCUACCUCUAAUCCATT against Slc23a3 | -0.241 (inactive)
GGUUAAAGUCCUUCAGUAUTT against Tubb3 | 2.83 (active)
CCGACUUCGUACAAUGACCTT against Slc1a6 | 1.45 (inactive)
CCGAGUCCAGAACACUCUUTT against Aff2 | -0.616 (inactive)
GCGCAUUGUGUUCUGGUCUTT against Zswim4 | -1.55 (inactive)
GGAGACCUGUGACUCCUUATT against 4932415M13Rik | 1.9 (inactive)
GGUCUAUCCCAUCAUGCCUTT against Clcnka | 0.583 (inactive)
GCCAAUUGGUUCCCUGUAATT against 1700034E13Rik | -3.04 (active)
GGUGUCUGGAGGGAGAUUUTT against Peli3 | 0.245 (inactive)
GGGUGAAGUAGGUGAAAAATT against H2-M10.6 | -0.361 (inactive)
GGUGUCAGAGGUAUUUUCATT against Bik | -0.0455 (inactive)
GGAUGCAGAUGUACAACUCTT against Slc25a28 | 2.17 (active)
GCAGUAAGCUUUUGCUAAATT against Zfp334 | 1.26 (inactive)
GGCAGCUUUCCUAUUGAAUTT against Tex19.1 | 0.233 (inactive)
GGAUGAAGACAGUCAAAUGTT against Lypd3 | 0.261 (inactive)
CCCAGCACAUGCUAUCUCUTT against Zbtb21 | -2.6 (active)
GGCACAGAAAAUCUUCAAATT against Ap2a1 | 0.97 (inactive)
GGCCAGGAAAUAUGAAAUATT against Phtf1 | -0.352 (inactive)

Reference: PubChem BioAssay AID1508600 (Functional Genomics Laboratory (NCATS/FGL), 2020)
